# Laboratory results taken from PubChem BioAssay (NCI).
# About 83,000 compounds went through this panel and 20% of them were active in at least one assay; those are over-represented in the sample as a whole.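 The endpoint reported here, percent growth, reads 100 for growth as untreated, 0 for no net growth and -100 for all cells dead.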 A number with no mark means an inactive call. Activity calls are given as the source filed them. How the source made its calls: active means growth percent below 10; inactive means the rest.
# How the values were obtained:
# Test in all cases: NCI-60 one-dose screen, 48 h (100 = growth as untreated, 0 = no growth, -100 = all killed)
# Conditions in all cases: 10 µM unless noted
# [1] = system: SK-MEL-2 melanoma
# [2] = system: EKVX NSCLC
# [3] = system: SN12C renal
# [4] = system: UO-31 renal
# [5] = system: TK-10 renal
# [6] = system: ACHN renal
# [7] = system: CAKI-1 renal
# [8] = system: A498 renal
# [9] = system: CCRF-CEM leukemia
# [10] = system: MOLT-4 leukemia
Structure (SMILES),growth [1],growth [2],growth [3],growth [4],growth [5],growth [6],growth [7],growth [8],growth [9],growth [10]
O=C(Cc1c(F)cccc1Cl)Nc1ccc(S(=O)(=O)Nc2ncccn2)cc1,73.1%,100%,96%,42.7%,112%,100%,91%,98.4%,61.6%,103%
Cc1ccc2c(c1)ncn2-c1ncnc2c1CC(C)c1ccccc1N2C (stereo not given),32.7%,40.8%,21.2%,26.9%,8.21% (active),20.2%,19.6%,-11.7% (active),13.3%,12%
COc1ccc(C(=O)N2CCN(C(=O)c3cc(OC)c(OC)c(OC)c3)CC2)cc1OCCCCOc1cc2c(cc1OC)C(=O)N1CCC[C@H]1C=N2,31.9%,113%,97.9%,32.7%,157%,105%,81.4%,95.5%,86.4%,108%
CCC(c1ccc(OC)cc1)C(CC)c1ccc(O)c(CN2CCCC2)c1 (stereo not given),-37.6% (active),11.3%,23.3%,15%,54.5%,39.3%,32.6%,-5.74% (active),19.7%,1.69% (active)
Cc1ccc2c(c1)C(C)Cc1c(ncnc1-n1cnc3ccccc31)N2C (stereo not given),38.6%,40.1%,37.5%,40.1%,13.8%,35.4%,24.6%,-16% (active),10%,11.7%
CCOc1ccc(/C=C/C=N/NC(N)=S)cc1,108%,95.5%,80.4%,38.3%,74.1%,80.2%,83.9%,77.7%,62.6%,35.8%
CCc1c(C(=O)Nc2ccc3ccccc3c2)[nH]c(C)c1C(C)=O,87.9%,84.3%,96.6%,86.8%,99.8%,98.6%,86.4%,80.2%,96.1%,68.5%
O=S(=O)(NCCCNc1cc(-c2cn(-c3ccccc3)nc2-c2cccc(O)c2)ccn1)c1cccc2ccccc12,62.4%,37.5%,51.4%,20.6%,66.3%,29.8%,28.7%,43.6%,26%,13.6%
COc1ccc(/C=C/C(=O)OCC(=O)NNC(=O)c2ccccc2)cc1OC,68.6%,84.4%,101%,80.9%,121%,90.2%,83.5%,93%,93.8%,70.1%
O=C(/C=C/CN1CCCCC1)Nc1cc2c(Nc3ccc(F)c(Cl)c3F)ncnc2cc1OCCOC(F)F,36.1%,11.8%,7.28% (active),10.4%,8.8% (active),5.75% (active),5.99% (active),-21.7% (active),24.6%,1.31% (active)
Cc1ccnc2nc(C(=O)OCC(=O)Nc3ccc(-c4ccccc4)cc3)nn12,77.3%,104%,102%,62.8%,118%,107%,91%,105%,91.6%,65%
Cc1cc2c(C(C)C)c(O)c(O)c(C=NCCCCCCC(=O)O)c2c(O)c1-c1c(C)cc2c(C(C)C)c(O)c(O)c(C=NCCCCCCC(=O)O)c2c1O,28.5%,27.7%,35.7%,28.8%,17.3%,42.1%,63.3%,36.6%,18.1%,18.5%
C=C1C(=O)O[C@H]2[C@H]1CC/C(COC(=O)NCc1cc(OC)cc(OC)c1)=C\CC[C@@]1(C)O[C@@H]21,23.2%,40.5%,7.86% (active),-58.4% (active),-1.01% (active),5.79% (active),-15.1% (active),68%,2.4% (active),-3.45% (active)
COC(=O)c1ccc(C)cc1,106%,98.3%,107%,101%,-16.3% (active),116%,97%,79.9%,101%,103%
CC(=O)Nc1ccc2c(c1)/C(=C\C=C/c1ccc([N+](C)(C)C)cc1)c1ccccc1-2,80.9%,57.7%,16.6%,64.5%,103%,73.2%,65.8%,86%,67.3%,63.6%
CCCCCCOc1ccc(C2(Cl)c3ccccc3N(C)c3ccccc32)cc1,42.3%,58.5%,52.4%,67.8%,76.7%,61%,61.7%,86.6%,89.2%,74%
COc1ccc(/C(=N/O)c2cc(F)c(F)c(OC)c2F)cc1O,3.65% (active),45.5%,45.7%,52.6%,88.7%,48.4%,28.1%,2.7% (active),15.5%,37.4%
CC(Br)C(OC(=O)c1ccccc1Cl)c1cc2c(cc1Br)OCO2 (stereo not given),90.4%,76.6%,98.9%,49.1%,82.1%,88.2%,70%,88.5%,103%,75.6%
O=C(c1c[nH]c2ccccc12)C(Sc1nc2ccccc2c(=O)[nH]1)c1ccccc1 (stereo not given),72.2%,91.2%,98.5%,81.8%,97.6%,97.9%,108%,106%,99.8%,99.8%
Cc1ccc2nc(-c3c(CCCO)noc3N)[nH]c(=O)c2c1,105%,101%,111%,47%,95.5%,113%,97.1%,104%,88.5%,83.7%
Cc1cc(C)c2c(=O)[nH]c(SCC(=O)Nc3cccc(S(=O)(=O)N(C)C)c3)nc2n1,96.5%,93.3%,109%,94.6%,98.4%,108%,107%,104%,89.1%,96.1%
CCCCCCCN(CCCCCCC)C(=N)c1ccc(OC)c2ccccc12,-82.5% (active),-21.7% (active),-75.4% (active),-86.6% (active),-89.4% (active),-91.9% (active),-12.2% (active),-52.9% (active),-43.5% (active),-50.4% (active)
CCN(CC)S(=O)(=O)c1ccc2[nH]c(=O)cc(C(=O)Nc3ccc(OC)cc3OC)c2c1,88.8%,166%,108%,108%,115%,103%,120%,146%,92.6%,99.7%
C=CCc1cc(Cl)cc2c(OC(C)=O)c(C(C)=O)c(-c3ccccc3)nc12,112%,75.5%,99.5%,78.2%,114%,102%,87.5%,110%,104%,101%
Cc1ccc(S(=O)(=O)N2CCC(C(=O)Nc3ccc(F)cc3F)CC2)cc1,34.2%,94.6%,90.7%,37.6%,85.3%,107%,97.8%,83.7%,101%,79.2%
OC1CC2c3ccccc3C1c1ccccc12 (stereo not given),117%,108%,106%,95.7%,96.9%,111%,94.5%,125%,104%,106%
O=C(/C=C/CN1CCOCC1)Nc1cc2c(Nc3ccc(F)c(Cl)c3F)ncnc2cc1OCCOC(F)F,85.6%,24.8%,34.4%,22.9%,33.9%,14.2%,15.9%,-5.14% (active),94%,69.5%
CN1CCN(CCCOc2ccc3nc(Nc4ccc(C(F)(F)F)c(Cl)c4)ccc3c2)CC1,8.88% (active),38.7%,25%,-8.8% (active),18.9%,3.12% (active),3.08% (active),63.3%,3.91% (active),-35.7% (active)

Structure (SMILES),growth [1],growth [2],growth [3],growth [4],growth [5],growth [6],growth [7],growth [8],growth [9],growth [10]
COc1cccc2nc(Nc3ccc(NC(=O)c4ccc5ncccc5c4)cc3)ccc12,115%,87.5%,97.8%,82.4%,108%,92.8%,70.2%,83.4%,69.4%,67.1%
O=S(=O)(NCCCNc1cc(-c2cn(-c3ccccc3)nc2-c2cccc(O)c2)ccn1)c1cccc(F)c1,66.3%,39%,65.9%,35.6%,58.9%,43.7%,41%,46.6%,36.3%,31%
CN(C)C1CCC(NC2=CC(=O)C=CC2=O)CC1 (stereo not given),107%,111%,115%,92.3%,113%,99.2%,100%,122%,107%,102%
Nc1nc(-c2cc3ccccc3o2)cc(=O)c(=O)[nH]1,98.9%,99.7%,106%,110%,103%,94.3%,91.9%,99.2%,84.2%,96.6%
O=C(O)c1ccc(-n2cc(CNc3ccc(C(F)(F)F)cc3)c(-c3ccccc3)n2)cc1,93.8%,91.8%,94.6%,80.5%,110%,88.9%,87.2%,87.6%,91.4%,76.5%
O=C1CCCCN1CCCCC#Cc1ccccc1C#Cc1ccccn1,64.5%,106%,106%,42.2%,136%,86.4%,121%,114%,74%,94.9%
CCC#CC[C@H]1C/C=C2/C(=O)C=C[C@@H]2C/C=C\CCCC(=O)O1,8.9% (active),23.7%,0.755% (active),-82.7% (active),-1.68% (active),-86.8% (active),18.2%,46.5%,9.12% (active),7.42% (active)
COC(=O)CCCCCCN=Cc1c(O)c(O)c(C(C)C)c2cc(C)c(-c3c(C)cc4c(C(C)C)c(O)c(O)c(C=NCCCCCCC(=O)OC)c4c3O)c(O)c12,24.7%,23.9%,22.8%,21.8%,12.4%,21.6%,65.4%,46.1%,16.1%,15.8%
C#CCC1(c2ccc(F)c(F)c2)NS(=O)(=O)c2ccccc21 (stereo not given),91.2%,103%,106%,86.4%,83.6%,113%,94.4%,109%,99.2%,90%
CCN1C(=O)N[C@H]2[C@@H]3NC(=O)c4ccc(Cl)n4[C@@H]3C[C@]21O,-37% (active),10.8%,-1.6% (active),37.3%,4.37% (active),14.9%,31%,-0.0737% (active),-7.16% (active),0.842% (active)
Cc1cccc2cc(/C=C/C(=O)/C=C/c3ccc(Cl)cc3)c(=O)[nH]c12,91%,62.5%,47.6%,69.7%,105%,60.5%,91.1%,63.1%,14.7%,32.4%
Nc1ccccc1C#C/C=C\C#Cc1cccc(O)c1,20.2%,71.8%,67.2%,12.4%,83.8%,36.4%,31.3%,78.6%,32%,27.1%
Cc1ccc2nc(-c3c(N)n[nH]c3CCCO)[nH]c(=O)c2c1,108%,103%,104%,63.9%,109%,115%,112%,100%,91.8%,95.7%
O=S=Nc1ccc([N+](=O)[O-])cc1,98.4%,96.9%,98.7%,78.3%,84.9%,80.8%,78.9%,79.2%,101%,91.2%
O=S(=O)(NCCNc1cc(-c2cn(-c3ccccc3)nc2-c2ccccc2)ccn1)c1ccc(F)cc1,108%,71.3%,92.8%,60.7%,114%,93%,66.1%,83.8%,83.4%,70.1%
CCOC(=O)/C=C\C(=O)NC(N)=O,101%,98.8%,103%,90.8%,97.8%,112%,96%,107%,93.9%,86.5%
CC(=O)Oc1cccc(OC(C)=O)c1OC(C)=O,103%,95.4%,99.4%,76.6%,107%,102%,84%,87.3%,100%,82.4%
Nc1cccc2c1CN(C1CCC(=O)NC1=O)C2=O (stereo not given),113%,94.7%,106%,101%,132%,105%,95.6%,84.8%,98.7%,95.1%
Nc1nc(Cl)c2c(ncn2Cc2ccc(CCl)cc2)n1,98.6%,103%,93.4%,70.5%,78.9%,83.3%,102%,97.3%,1.58% (active),103%
c1cncc(CNc2ccccc2-c2nnc(Nc3ccc4c(c3)OCCO4)o2)c1,15.8%,49.8%,37.7%,47.1%,63.1%,40.4%,34.3%,11.3%,14%,22.1%
OCc1c(-c2ccccc2)nc2sccn12,108%,86.9%,105%,94.8%,106%,98.4%,96.6%,95.9%,17.9%,117%
O=C(c1ccccc1)C(Cl)C(Cl)c1ccccc1 (stereo not given),96.3%,79%,-13.9% (active),-50.5% (active),-8.89% (active),-71.5% (active),38%,103%,5.75% (active),25.9%
NC(=O)c1ccc2c(c1)OCO2,114%,95.1%,108%,102%,91.7%,109%,93.5%,86.8%,102%,105%
O=C(Nc1cccc(Cl)c1)c1cc([N+](=O)[O-])ccc1O,5.35% (active),60.5%,55.1%,45.5%,61%,59.9%,52.6%,8.44% (active),46.4%,35.7%
Cc1cc(Cl)ccc1OC(C)C(=O)Nc1nnc(C2CC2)s1 (stereo not given),36.3%,98.6%,96.4%,40.1%,104%,109%,103%,95.2%,95.9%,108%
COc1ccc2c(c1)NC(=O)CN2c1nc(C)nc2ccccc12,23.5%,30.1%,24.7%,26.8%,14.8%,26.9%,29.3%,-4.89% (active),37.2%,23.7%
Nc1nc(N)c2nc(CNc3ccc(C(=O)CC(CCC(=O)O)C(=O)O)cc3)cnc2n1 (stereo not given),-6.72% (active),42.8%,30.9%,8.63% (active),74.7%,27.2%,-3.87% (active),51.4%,17.8%,33%
